In PubChem BioAssay AID1377 (University of Pittsburgh Molecular Library Screening Center, 2008):
Screen size: about 220,000 compounds; about 830 (0.38%) were called active. This is one part of a sample in which actives are shown more often than they occur. Unmarked numbers belong to inactive results.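 The calls were made as follows: active = activation, scaled between plate controls, above about 75% (limit read from the data); inactive = activation under that limit.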

Assay: inhibitors of zVAD-triggered necroptosis, primary screen, L929 cells (AID 1377);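 also: 0% = zVAD with DMSO and 100% = DMSO alone without zVAD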
Details: ATP luminescence, 24 h, at 10 µM, stronger effect = higher value; with zVAD 60 µM unless noted
For `CC(=O)Oc1ccc(C(=O)Nc2nccs2)cc1`, the viability rescue was 101% [with zVAD 20 µM] (active).
`CCc1cc2c(=O)c(-c3nc4ccccc4n3C)c(CCCC(=O)O)oc2cc1OC(=O)C(C)(C)C` showed a viability rescue of 3.54%.
In the case of `Cc1cccc(C)c1NC(=O)CSc1ccc([N+](=O)[O-])cn1`, the viability rescue is reported as 1.1%.
With `CC(=O)c1ccc(S(=O)(=O)N2CCN(C(=O)/C=C/c3ccc4ccccc4n3)CC2)cc1` the viability rescue was 75.2% (active).
`CCCCn1c(=O)c(CCC(=O)OCC(=O)Nc2ccc(C)c(Cl)c2)nc2ccccc21` showed a viability rescue of 0.2% [with zVAD 20 µM].
Work on `O=C(C/C(=N\NC(=O)c1ccccc1Br)C(F)(F)F)c1cccs1` yielded a viability rescue of 0.26%.
Work on `O=C(COc1ccc(Cl)cc1)NCCC1=CCCCC1` yielded a viability rescue of 0.15% [with zVAD 20 µM].
In the case of `CCOC(=O)N1CCN(C(=O)CSc2ccc(Cl)cc2)CC1`, the viability rescue is reported as -0.42% [with zVAD 20 µM].
Work on `CCOc1ccc(Nc2nc(Cl)nc(N3CCN(c4ccc(OC)cc4)CC3)n2)cc1` yielded a viability rescue of 0.74%.
Compound `Cc1ccc(CNC(=O)CCNS(=O)(=O)c2ccc(Br)s2)cc1` has a viability rescue of 3.55%.
For `COc1ccc(-c2cc(C(=O)NC(Cc3c[nH]c4ccccc34)C(=O)O)c(C)o2)cc1OC` (stereo unspecified), the viability rescue was 1.33%.
For `COc1ccc(-n2cnc3cc(C(=O)NC4CCCC4)ccc32)cc1`, the viability rescue was 76.5% (active).
For `O=C(/C=C/c1ccccc1)c1ccccc1O`, the viability rescue was 1.78%.
In the case of `COc1cc2nc(Cl)nc(NCCO)c2cc1OC`, the viability rescue is reported as 0.24%.
With `CCn1c(SCCC(C)C)nnc1-c1c[nH]c2ccccc12` the viability rescue was 81.2% [with zVAD 20 µM] (active).
In the case of `COC(=O)c1cccnc1NC(=S)NC(C)C`, the viability rescue is reported as -0.14%.
`COc1ccc(Nc2nc(NCc3ccco3)nc(N/N=C/c3ccccc3Cl)n2)cc1` gave a viability rescue of 0.33%.
In the case of `O=C(NC(=S)Nc1ccc2oc(=O)ccc2c1)c1ccc(-c2cccc(Cl)c2Cl)o1`, the viability rescue is reported as 0.38%.
Work on `O=C(Nc1cccc2c1N(C(=O)c1ccco1)CCC2)c1ccco1` yielded a viability rescue of -0.96%.
In the case of `Cc1ccc(Nc2ccccc2N)cc1`, the viability rescue is reported as 75.5% (active).
`CC(C)C(=O)Nc1ccc2c3c(cccc13)CC2` gave a viability rescue of 1.59% [with zVAD 20 µM].
In the case of `CCCCN1C(=O)CC(N2CCOCC2)C1=O` (stereo unspecified), the viability rescue is reported as -0.32%.
`Cc1ccc(NC(=O)Cn2cccc2C2=NC(c3ccccc3)CO2)c(C)c1` (stereo unspecified) showed a viability rescue of -0.00089%.
With `CCN1CCCC1CNC(=O)c1cc2c(=O)n(C)c3ccccc3c2n1C` (stereo unspecified) the viability rescue was 22.7% [with zVAD 20 µM].
For `Cc1ccccc1NC(=O)CSC1=NCCN1`, the viability rescue was 101% [with zVAD 20 µM] (active).
Work on `Cc1ccc(NC(=S)NC(=O)/C=C/c2ccc(Cl)cc2)cc1` yielded a viability rescue of 0.00667%.
In the case of `CN(C(=O)CCn1c(=S)oc2ccccc21)C1CCCCC1`, the viability rescue is reported as 0.16%.
Compound `Cc1ccc2[nH]c3c(=O)n(Cc4ccccn4)cnc3c2c1` has a viability rescue of 0.13% [with zVAD 20 µM].
For `Cc1ccccc1NC(=O)NC1(C(=O)N2CCCC2)CCCCC1`, the viability rescue was 4.41%.
Work on `Fc1ccc2c(c1)C(c1cccnc1)=NNC(c1cccs1)=N2` yielded a viability rescue of 0.66%.
Compound `O=C(/C=C/c1ccccc1[N+](=O)[O-])OC1CCCCC1=O` (stereo unspecified) has a viability rescue of -0.52%.
For `CC(C)n1cnc2c(Nc3cccc(Cl)c3)nc(N(CCO)CCCO)nc21`, the viability rescue was 20.9%.
Work on `NC(=O)c1ccc(NC(=O)COC(=O)c2ccc([N+](=O)[O-])cc2)cc1` yielded a viability rescue of 1.41%.
With `COc1ccc(-c2csc(Nc3ccccn3)n2)cc1` the viability rescue was 1.69%.
Compound `CCc1ccccc1N1CN(Cc2ccco2)CNC1=S` has a viability rescue of 0.22%.
With `Cc1ccc(NC(=O)COc2ccc(-n3ccnc3)cc2)cc1Cl` the viability rescue was 76.3% [with zVAD 20 µM] (active).
Compound `O=C(c1ccc(F)cc1)C1CCN(Cc2cn[nH]c2-c2ccccc2)CC1` has a viability rescue of 0.29%.
`Cc1csc(NC(=O)Nc2ccccc2[N+](=O)[O-])n1` showed a viability rescue of 0.75%.
`COCC(=O)N=Nc1c(O)[nH]c2ccccc12` gave a viability rescue of -0.49% [with zVAD 20 µM].
With `CCc1c(SCCC(=O)O)nc2ccccc2c1C` the viability rescue was 5.34%.
Compound `Cc1ccc(S(=O)(=O)N(C)CC(=O)OCC(=O)Nc2ccccc2)cc1` has a viability rescue of 0.76%.
With `Oc1ccc(/C=N/Nc2ccc(C(F)(F)F)cn2)cc1O` the viability rescue was 78.6% (active).
With `CCOC(=O)/C(C#N)=C/c1ccc(N2CCCCC2)cc1` the viability rescue was 68.5%.
`Cc1oc(C(N)=O)cc1COc1ccc(C(N)=O)cc1` showed a viability rescue of 1.12%.
For `Cc1cccc(CSc2nc3c(c(=O)n2C)SCC3)c1`, the viability rescue was -0.37%.
`O=C(Nc1ccc(Cl)cn1)c1cnn2cccnc12` gave a viability rescue of -0.65%.
Compound `CCOC(=O)C1(CCOc2ccccc2)CCN(C(=O)c2cncs2)CC1` has a viability rescue of -0.01%.
`O=C(Nc1nnc(C2CC2)s1)C1=NN(C2CCS(=O)(=O)C2)C(=O)CC1` (stereo unspecified) showed a viability rescue of 1.75%.
With `O=C(COc1cccc(-n2cnnn2)c1)NCCC1=CCCCC1` the viability rescue was 78.2% [with zVAD 20 µM] (active).
In the case of `CC(=O)c1ccc(S(=O)(=O)N2CCN(c3nc4c(C)c(C)ccc4cc3C#N)CC2)cc1`, the viability rescue is reported as 1.16%.
Work on `CN(C)S(=O)(=O)c1ccc(NC(=O)COC(=O)Cn2[nH]c(=O)c3ccccc3c2=O)cc1` yielded a viability rescue of 0.01%.
Work on `COc1ccc(Cl)cc1NC(=O)COC(=O)C(CC(C)C)N1C(=O)C2CC=CCC2C1=O` (stereo unspecified) yielded a viability rescue of 0.49% [with zVAD 20 µM].
Work on `COc1cc(Cl)c(C)cc1NC(=O)COC(=O)c1cc(SC)ccc1Cl` yielded a viability rescue of -0.03% [with zVAD 20 µM].
For `O=C(Cc1coc2ccc3ccccc3c12)NCc1cccs1`, the viability rescue was 0.48%.
In the case of `CC1CCCC(C)N1CCCNC(=O)c1cc2c(=O)n(C)c3ccccc3c2n1C` (stereo unspecified), the viability rescue is reported as 80.8% [with zVAD 20 µM] (active).
For `COC(=O)C1=C(C(=O)OC)[C@@H]2N(C)c3ccccc3[C@@]23C[C@@H](C(=O)OC)N(C(C)=O)C3=N1`, the viability rescue was 0.26%.
